In all, about 33,000 sequences were measured (“E-score (-0.5 to 0.5)”: median about -8e-05, highest 2% from about 0.23 on). Shown is part of a subset that was picked to be rich in the highest values.
Target: T1, Nrg2 (UniProt P38082)
T1 sequence: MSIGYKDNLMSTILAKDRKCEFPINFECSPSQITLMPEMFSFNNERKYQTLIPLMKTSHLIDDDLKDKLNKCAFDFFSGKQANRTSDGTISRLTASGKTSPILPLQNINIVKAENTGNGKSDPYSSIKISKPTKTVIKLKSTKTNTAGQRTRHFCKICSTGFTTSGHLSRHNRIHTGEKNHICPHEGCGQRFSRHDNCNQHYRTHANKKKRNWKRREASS
Test: PBM E-score (8-mer binding enrichment) (E-score (-0.5 to 0.5)); higher = stronger / more preferred TF binding
Details: protein concentration: 100 nM; construct: GST-full length
Protocol: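 Universal 'all 10-mer' protein binding microarrays (Agilent AMADID 015681) probed with GST-tagged S. cerevisiae TFs (full-length or DBD) made by in vitro transcription/translation (PURExpress), about 100-200 nM. Bound TF was detected with fluorescent anti-GST. Each ungapped 8-mer (which stands for itself and its reverse complement) is scored by the PBM enrichment score (E-score), a modified Wilcoxon-Mann-Whitney statistic from -0.5 to +0.5, computed with the Universal PBM Analysis Suite. Scale: above 0.35 generally sequence-specific binding.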

Sequence	PBM E-score
AGATCAAC	0.07
ACGGTCGC	-0.131
CGTATTTA	0.248
ACTACGTA	0.0132
GGTAGACC	-0.00427
GCCGCCAC	-0.231
AGGGTCCA	0.439
ATAAATTA	0.316
CTCCCTGA	0.0641
ATCTGCGG	0.229
ATTATGCA	-0.00258
GACTCACA	0.0103
GGACCCCA	0.236
ATCGGCTC	-0.0282
ACAACATC	-0.042
ATTCGTTA	0.165
GTATATAC	0.0119
ACTCTGCC	-0.142
AGTTTCAT	0.274
AGCCCCAT	-0.0124
AGGGACAC	0.204
CACGGATA	0.235
TAAGTGAA	0.0844
CTATATAG	0.00641
AGGCTGAG	-0.0549

Sequence	PBM E-score
CACTGAAA	0.0555
AGTAAGGC	-0.036
ACCGCAAC	0.269
AACCTCCT	-0.264
TGGCATAA	0.144
ATGTATTA	-0.041
ACTCGAGC	0.073
GTAATCGA	0.154
CGTCGGTC	0.00408
AATATAAA	0.233
CGCGACAA	0.308
ATATACTA	0.307
GGAACTCA	-0.0697
ATATAAAA	0.0793
CATACATA	0.219
CTTTACTC	0.144
TATATCGA	0.278
CCAGTTTC	0.0541
CACCGGGG	-0.413
ACCCTCCT	-0.14
CAAATGAA	-0.0303
AACCCTAT	0.195
AACATAAA	-0.0006
CCGCGCGA	0.202
GTCCATGA	-0.237

Sequence	PBM E-score
AGGGACCA	0.35
ATAACTAA	0.0389
CGAAGACC	0.0649
ACGGAAAC	-0.0771
ACCAGGGA	0.122
GGCAGAAA	0.286
GTAGAGTA	-0.0442
CGGGCCCC	0.119
ACAGAGGC	-0.172
AAAGGAAA	0.0754
ACCTTAGG	-0.191
AACGGATA	0.258
CGATATAC	0.113
AAATCCAC	0.082
ATATACAA	0.237
AGGGGTAC	0.142
ACGGATTG	0.168
CAATACAA	0.275
TGGATAAA	0.0491
CCCTGAGG	0.236
CTGTAGTA	0.245
GGACAATA	0.239
ACTTAGCT	-0.202
AACCCTTG	0.194
AATAAAGA	0.0604

Sequence	PBM E-score
AATAGTTA	0.0707
AATTGGGT	0.26
ATTGTTTG	0.18
AGGGAATG	0.032
CCGAACCA	-0.00203
CAATGATA	0.128
GCCGCGCA	-0.0674
GAAAGAAC	0.0456
CCGGACAA	0.058
CTCATTAA	0.173
CGTCGAAA	0.075
CGAGTTAA	0.264
ATTTAGTC	0.0158
ATAATATA	0.268
GAATTCGA	0.0262
CGGGCCCA	-0.128
ACAACGCG	0.12
AGAAACAC	0.0617
CATCTCTC	0.148
CAGCAAGC	-0.226
CAATTATG	0.0379
AACCCGCG	0.267
GGACCACC	0.0365
ACACAGGA	-0.0296
AATGAAGT	0.23

Sequence	PBM E-score
ACTTCCTG	0.0859
ACTTACCA	0.00217
CACGTCCA	-0.177
CAGGGCCA	-0.0826
GCTCTCAA	0.047
GGGACCTA	0.245
AGGGACAA	0.228
GAGTATTA	0.00698
ACACTATG	0.0263
AACACTAC	0.0505
CAAGTGTA	-0.0141
AACAGGCC	-0.202
ACGAATGA	0.156
CAGAGACG	0.0459
AGTATAAC	-0.131
CAATAACA	0.0577
ACTTGTAA	-0.0121
CACAAGAG	0.14
GCGTCGTA	0.0775
AACCTGTC	-0.0794
TTAATAAA	0.201
AACCCCAT	0.07
GATCCAAA	0.284
ACTATTCG	0.193
AGTATAAT	0.257

Sequence	PBM E-score
GAATAATC	0.185
ATGCGCGA	0.00379
AAACCGCC	0.041
CCACCGAA	0.0334
CAGGTCCA	0.0188
AGGGCTGA	-0.201
CTCGATTC	0.15
CCCATGGG	0.323
AATAGTTG	0.248
ATACTCGA	0.0646
ATTAATGC	0.0582
AGATACTA	0.0761
ATGGGTAG	-0.13
TACCCCCA	-0.159
CAGGGTCC	0.446
TCGAAACA	0.232
ACAGAGAC	0.00483
CCAACTAA	0.0905
TACTAATA	0.0648
TACAAGCA	0.121
ATTTACTA	0.0988
ACTCCCCA	-0.0321
GGAGTGAC	0.102
AAAAACCA	0.112
AAAGCAAA	0.102

Sequence	PBM E-score
TGGTGAAA	-0.0676
ACGGACGT	-0.169
ATAAAAAA	0.0337
ACAGAATA	0.148
CATGCAAG	0.088
AGGGACGA	0.248
GGTTGCAA	0.111
GGCTGTTA	-0.00387
AATAAATT	0.215
CATGTTGC	-0.0978
ATGTGCAC	0.0387
ACGGACCT	0.17
CTTGGTCA	0.138
TATCGGAA	0.0162
AGTTTCAC	0.0923
CGCTGGCA	0.0236
CTCTATTA	-0.105
CTTAGGAA	-0.0218
ACCCTTGA	0.242
ATAGTCGG	-0.122
GTCCGCGA	-0.0693
ATAAATAA	0.237
ACAAGAAT	0.0779
CAGGGTCA	0.0802
GCGCGCAC	0.165

Sequence	PBM E-score
AAATATAT	0.257
AATCGCAC	-0.165
CCAACGGG	0.0593
CAAAAAAA	0.245
ATATCGCC	0.0573
AATTTCGC	0.244
AAACGGAT	0.205
ACGGTCCG	-0.231
AATACTGC	0.068
CTCACAAC	0.206
GAATTCCA	0.188
ACGGACCG	-0.252
GCGAGTAA	0.198
ATGACAAC	0.239
CAGGCGCG	0.231
CGTCACAG	0.282
ACAGCTCC	-0.0601
GCCCTGTA	0.208
CATACTGA	0.135
AGGGTCTA	0.356
ATGGAATG	-0.0148
AGATACAC	0.244
GCAATAAC	0.0808
ATATAGTG	0.241
ATATACTC	0.0973

Sequence	PBM E-score
GTTTAATA	0.198
AATCATAC	0.116
CCAACACG	0.0552
AAAGAACG	0.0453
ATCCCGCA	0.08
ACGCCTGG	-0.123
GGCGCCAA	0.133
ATCATTTA	0.0968
ATACCGAC	-0.243
ATCGCGCA	-0.004
GGGCGCCC	0.282
ACCTATAA	-0.112
GAGGGTCA	-0.227
GGAAGCAA	-0.0162
GCCGGAAA	0.104
TCCCCTCA	0.235
CAGTATGA	0.178
AAAATCAT	-0.0452
CTTCGGAC	0.0444
CAGGACTG	-0.241
AAATAATC	0.0163
CGTGCCAA	-0.033
TGACGGAA	-0.00402
ATACAGGA	-0.00019
TCATGCAA	0.192

Sequence	PBM E-score
ATAAAAAT	0.122
GCAACATA	0.0428
AACCGCAA	0.185
CATTGCAA	-0.00795
ATGCTCCA	0.0544
TCAGGGAA	0.0408
GCAATACA	0.298
CGGCTATA	-0.0676
GAGGCCTC	-0.327
GAGGGCAC	-0.111
AGCTAGCC	-0.0348
AGCAATAT	0.0474
ACAAGAAC	0.262
GTAAATAC	-0.0746
CCGCGCAG	0.0598
ATTAGTTC	0.158
AAGGGACA	0.137
CCAATACC	0.0351
AACTTATA	0.145
GCTCCCAA	-0.0754
CACCTCCC	-0.294
GCTGCCAC	-0.138
CGTTCACC	-0.11
AAGACCCA	-0.181
GAGTAAGA	-0.0102

Sequence	PBM E-score
AGATGGCA	0.0923
AGCGTTAC	-0.146
TTATTCAA	0.029
ACTATATC	0.182
TCCAGACA	-0.0642
AAACAATA	0.261
CGACGGTA	0.0706
ACGATCGA	0.0838
TATGCAAA	-0.0899
AACATATT	0.0545
ATCCGAAC	0.0668
AGTATAAA	0.194
ACGGTTCG	-0.169
GTATATTA	0.107
ACGCCCCA	0.179
GCAGTGGC	-0.173
ACTAGTGG	0.123
GACCAGTA	-0.174
CCCGCGCG	0.178
GGGGACCA	0.0565
ATGATCTC	0.087
AGATACAG	0.136
ATGCATCA	0.229
CTCGCGAC	0.192
GTAACTAC	0.0907

Sequence	PBM E-score
AGCGAACA	0.0707
ATCCTCAG	0.1
ACACTACA	0.108
CCTTGCAG	-0.0165
GTCAGGGA	0.18
GTCCCTCA	0.0343
ACCTGCAG	-0.0488
GAAAAGTC	-0.0781
AAGGATTA	-0.0123
TGTTGTAA	0.102
ATCTCGCG	0.282
CACGCGAG	0.225
AACCGCGG	0.182
TTAACAAA	0.094
CGGGTCCC	-0.125
CGGAACAC	0.264
ACAGCTGC	-0.0727
GCTGAGCA	0.0693
CATATCGA	0.118
CATTAAGA	-0.214
CCCTGAGC	0.236
CGGGGGTC	-0.342
AATATTAA	0.295
ACCCTGAG	0.368
ATTGCAGC	0.0702

Sequence	PBM E-score
GGCTTCTA	-0.075
CAGGGCCC	0.42
CAGATATG	0.159
ATAGTAGG	0.0354
GGTCGCGA	0.242
CTTCGAAC	0.108
AAAGCTTG	0.00751
ACTCGAGG	0.162
GGGAGAAC	-0.189
CTTCGATC	-0.00647
AATCCCTG	0.278
AATGCTGC	0.0363
AGCCGCGA	-0.0535
ATAGTCGA	0.264
CGAACGGC	-0.0328
CTCGCGAG	0.257
GGTCTCGA	0.0782
TCGGAACA	0.313
CCTCTCCA	-0.343
GACCTCGA	0.126
CGTTGACA	0.00462
GAAATGCA	0.055
GATTAGAC	0.0407
CCTCTTGA	0.0273
CGCGAACA	0.264

Sequence	PBM E-score
CGCGCAGC	0.0142
CACTTCAC	-0.0837
CCCGCGGG	0.278
GTCCCGTA	-0.111
CTGGTGCC	-0.212
CATTTGAA	0.0105
CGGCGCCA	0.0132
CGTCCGAG	0.0587
AATCCCTA	0.154
AGATACTC	0.1
CAATTCCA	-0.0703
AGTAAGAG	-0.0249
ACAGGGAG	-0.147
GCTGGAAC	-0.144
TATTGCAA	0.253
TAACTAGA	0.256
CCCCTCCC	-0.102
ACCCAGGA	-0.227
AGGGTCTG	0.216
AGTCGCGA	0.226
AACCCATT	0.00038
CCCAACTC	0.256
ATACAAAT	0.173
ATACTGTG	-0.0451

Source: the supplement of paper PMC3334620
